Screens: PubChem, several laboratories
CHT inh: inhibitors of human choline transporter CHT; CHT-expressing cells, membrane potential dye, choline response; hits give low values; B-score at 10 µM; actives 0.86% (n = 310,000);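 active = B-score over 3 SD under the library average, and starting fluorescence ratio not unusually high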;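 also: choline stimulus applied at its EC90 after an EC20 pre-addition; B-score computed on integrated fluorescence ratio after choline addition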
Target sequence (Q9GZV3 whole entry, looked up): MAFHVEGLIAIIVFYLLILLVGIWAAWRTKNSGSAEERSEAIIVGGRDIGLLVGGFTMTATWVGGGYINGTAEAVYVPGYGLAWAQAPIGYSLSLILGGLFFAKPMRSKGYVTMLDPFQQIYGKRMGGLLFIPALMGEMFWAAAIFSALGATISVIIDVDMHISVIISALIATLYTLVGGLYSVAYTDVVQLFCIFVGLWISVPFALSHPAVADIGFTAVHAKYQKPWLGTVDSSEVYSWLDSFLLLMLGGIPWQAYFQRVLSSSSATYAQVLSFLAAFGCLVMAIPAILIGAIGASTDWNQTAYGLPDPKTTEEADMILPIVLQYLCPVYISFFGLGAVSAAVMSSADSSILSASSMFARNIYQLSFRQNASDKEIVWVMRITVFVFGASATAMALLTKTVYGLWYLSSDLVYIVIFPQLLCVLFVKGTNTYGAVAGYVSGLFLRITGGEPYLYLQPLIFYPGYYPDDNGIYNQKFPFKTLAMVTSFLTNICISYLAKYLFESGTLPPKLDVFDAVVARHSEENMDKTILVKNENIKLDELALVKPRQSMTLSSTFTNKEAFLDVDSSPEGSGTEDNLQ
Bfl-1 A1 inh: inhibitors of the anti-apoptotic protein A1, read as caspase activation; MEF A1-2A-BIM cells, Caspase-Glo 3/7 luminescence, 3 h; percent of clofoctol response, vehicle zero; caspase activation, % (test concentration not listed); actives 0.066% (n = 330,000); AID 2462;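 active = over half of replicate activation scores above 10%, or exactly half above 10 with the replicate mean above 10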
CHT PAM: human CHT allosteric activation; CHT-expressing cells, membrane potential dye, choline EC20; hits give high values; LV-AA mutant CHT in HEK293 cells; AID 488977; B-score at 10 µM; actives 0.49% (n = 310,000);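 active = initial fluorescence not abnormally high and integrated response B-score, plate-corrected, over 3 SD above library mean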
NALP3 yeast inh: NALP3 inhibition in yeast. Yeast reconstituted NLRP3/ASC/caspase-1, beta-gal luminescence, 24 h. inhibition, % at 10 µM. actives 0.39% (n = 330,000);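 active = inhibition of 50% or more; inactive = inhibition below 50%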
NALP1 yeast inh: inhibitors of NALP1 inflammasome in yeast; inhibition, % at 10 µM; S. cerevisiae NALP1/ASC/caspase-1 growth, X-gal OD620, 72 h; actives 0.61% (n = 280,000); in the data active = inhibition mostly above about 24%, no sharp cut-off; inactive = mostly below about 32%
Mot1-301 SUMO: inhibitors of SUMOylation pathway: yeast Mot1-301 growth rescue | actives 1% (n = 320,000) | AID 2716 | S. cerevisiae Mot1-301 growth rescue, ATP luminescence, 38.5C; percent above DMSO median, 100 means doubled | growth rescue, % at 18.8 µM;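 active = every valid replicate shows activation above 250% relative to neutral control wells; inactive = the rest, any valid replicate at or below 250%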
Numbers stand for hits; – = inactive; · = not tested or not shown; ! = repeats disagree. An excerpt weighted towards active compounds, which were near 3% of everything screened.

SMILES	CHT inh	Bfl-1 A1 inh	CHT PAM	NALP3 yeast inh	NALP1 yeast inh	Mot1-301 SUMO
O=C(CSC1=NS(=O)(=O)c2cc(Cl)ccc2N1)c1ccc(Cl)cc1	–	–	–	–	·	–
NC(=O)C1CCN(c2oc(-c3ccccc3)nc2S(=O)(=O)c2ccc(Br)cc2)CC1	–	–	–	–	–	–
O=C(c1ccccc1)c1c2c(cc3sc4ccccc4[n+]13)-c1cccc3cccc-2c13	–	–	–	·	58	–
COc1cc(C(=O)OCCN2CCOCC2)cc(OC)c1OC	–	–	–	–	–	–
Nc1cccc2c1C(=O)N(CC(=O)NC13CC4CC(CC(C4)C1)C3)C2=O	–	–	–	–	–	–
C=C[C@@]1(C)CC(=O)[C@]2(O)[C@@]3(C)[C@@H](O)CCC(C)(C)[C@@H]3[C@H](O)[C@H](OC(C)=O)[C@@]2(C)O1	-6.4	–	–	–	·	–
COc1ccc(C(CNc2ncnc3sc(C)c(C)c23)N(C)C)cc1 (centres undefined)	–	–	–	–	–	–
CN(CC(=O)Nc1ccc(F)c(F)c1F)C(=O)C1CCCC1	·	·	·	–	·	·
O=C(OCC(=O)N1CCCC1=O)c1cccc([N+](=O)[O-])c1	–	–	–	–	–	–
Oc1ccccc1N1CCN(c2nc(-c3cccs3)nc3ccccc23)CC1	–	–	–	–	·	–
c1ccc(Cn2nnnc2C(c2cccs2)N2CCCCCC2)cc1 (centres undefined)	–	–	–	–	–	–
C=CCn1c(SCC(=O)N2CC(C)OC(C)C2)nnc1-c1ccncc1 (centres undefined)	·	–	·	–	·	–
CCC(=O)NC(=S)Nc1cccc(NC(=O)c2ccccc2Cl)c1	–	–	–	–	–	–
COc1ccc(C(=O)C(CN2CCOCC2)c2ccccc2)cc1F (centres undefined)	·	·	·	·	41	·
CC1(C)C(C=C(Cl)Cl)C1C(=O)Nc1ccc([N+](=O)[O-])cc1 (centres undefined)	–	–	–	·	57	–
O=C(O)c1cccnc1SC1CC(=O)N(CCc2ccccc2)C1=O (centres undefined)	–	–	–	–	39.7	–
Nc1c(C(=O)Nc2ccccc2)sc2nc(-c3cccnc3)ccc12	-4.9	–	–	–	·	–
COc1ccc(OC)c(NS(=O)(=O)c2ccc3c(c2)n(C)c(=O)n3C)c1	–	–	–	–	–	·
Cc1ccc(Cl)c(OCCN2CCc3ccccc3C2)c1	–	–	–	–	–	322.9
O=c1nc(N/N=C/C=C/c2ccccc2)cn[nH]1	–	–	–	–	·	–
CCCCCC(=O)Nc1c2c(nc3ccccc13)CCC2	–	–	–	–	–	–
CCOC(=O)N1CCN(CC(=O)Nc2nnc(C(F)(F)F)s2)CC1	–	–	–	–	–	–
CC(=NCc1ccco1)c1c(C)[nH]n(-c2nc3ccccc3s2)c1=O	–	–	–	–	–	353
CCCCCOc1ccc(/C(C)=N/NC2=NCCN2)cc1	–	–	–	–	–	–
COC(=O)c1cc(NC(=O)c2ccccc2)c(=O)oc1C/C=N\OCc1ccc(Cl)cc1Cl	–	–	–	–	42	–
SMILES	CHT inh	Bfl-1 A1 inh	CHT PAM	NALP3 yeast inh	NALP1 yeast inh	Mot1-301 SUMO
O=S(=O)(Nc1nc2ccccc2nc1N1CCN(c2ccccc2)CC1)c1ccc(F)cc1	–	–	–	–	–	526
Cc1ccc2c(c1)cc(CN(Cc1ccc3c(c1)OCO3)C(=O)c1ccccc1)c1nnnn12	–	–	–	–	–	336.5
COc1ccc(OC)c(NS(=O)(=O)Cc2ccccc2)c1	–	–	–	–	42	–
CCN1CCN(C(=S)NC(=O)/C=C/c2cccs2)CC1	–	–	–	–	–	676
C/C(=N\NC(=S)Nc1c(C)cccc1C)c1cc2ccccc2o1	–	–	–	–	–	322
CN1CCN(S(=O)(=O)c2ccc(NC(=S)NC(=O)C(C)(C)C)cc2)CC1	–	–	–	–	79.9	–
COc1ccc(CCNC(=O)c2ccccc2NC(=O)C2=C(C)OCCS2)cc1OC	–	–	–	–	–	–
Cc1cccc(NC(=O)CSc2nnc(C)c(=O)n2N)c1	–	–	–	–	–	461
COc1ccccc1Oc1ccc2c(c1)C(=O)N(c1ccc(O)cc1)C2=O	–	–	–	–	28	–
Cc1[nH]n(-c2ccccc2)c(=O)c1/C=N/NC(=O)c1cccc(F)c1	–	–	–	–	–	–
O=C(Cn1cc(C(=O)c2ccco2)c2ccccc21)NC1CC1	–	–	–	–	–	–
COc1cc(CC(=O)N2CCN(C(=O)C3CCCO3)CC2)cc(OC)c1OC (centres undefined)	·	–	·	–	·	–
CCc1ccc(O)c(CNCCNCc2cc(CC)ccc2O)c1	-6.8	–	–	–	·	–
COCc1nc2sc3c(c2c(=O)[nH]1)CCCC3	–	–	–	–	–	481
O=S(=O)(c1cccc(Cn2nnc(-c3ccccc3)n2)c1)N1CCOCC1	·	–	·	–	·	–
O=C(C1=C[C@H](c2coc3ccccc3c2=O)C[C@H](OCc2ccc(CO)cc2)O1)N1CCN(Cc2ccc3c(c2)OCO3)CC1	–	–	–	–	20.5	–
Cc1ccnc(NCc2ccccc2O)c1	–	–	–	–	–	–
CCCN1CCCc2cc(CN(CCCN3CCOCC3)C(=O)Nc3ccc(OCC)cc3)ccc21	–	–	–	–	44.6	–
O=[N+]([O-])c1cccnc1N1CCC(c2cc(-c3ccc(Cl)cc3)n[nH]2)CC1	–	–	–	–	40	–
O=S(=O)(Cc1ccccc1)N1CCn2c(nc3ccccc32)C1	–	–	–	–	41	–
COc1cccc(N2CC(C)Cn3c2nc2c3c(=O)[nH]c(=O)n2C)c1 (centres undefined)	–	–	–	–	–	–
CCC(C)Sc1cccc(-c2nc3ccc(C)cn3c2NC2CCCCC2)c1 (centres undefined)	–	–	–	–	·	341
CCOc1ccccc1C(=O)N1CCN(c2cccc(Cl)c2)CC1	–	–	12	–	–	–
COc1ccc2c(c1)OC[C@H]1[C@H]2N2C(=O)CN(CCc3c[nH]c4ccccc34)C(=O)[C@@]2(C)[C@H]1c1ccccc1	·	–	·	–	·	–
Nc1ccc(Cl)c(S(=O)(=O)Nc2cccc(Cl)c2)c1	-8.9	–	–	–	–	–
Cc1cccc(N(CC(=O)N2CCCC2)S(C)(=O)=O)c1	–	–	–	–	–	–
CCOC(=O)N1CCN(C(=O)CCCCCn2c(=S)[nH]c3ccsc3c2=O)CC1	–	–	–	–	–	–
